The source of these data is PubChem BioAssay (Tox21).

“And” between values parts separate entries of the source, which are not always exact repeats. Identical values can stand only once. Results filed as inconclusive are left out. A call without a number means that no potency is given here. The source made the active and inactive calls. Calls come from the whole dose curve; as a rule, active = well fitted curve in the direction sought with a large enough effect in the repeat runs; inconclusive = weak or mixed curves; inactive = no such curve, though single readings can be large; an effect the other way counts as inactive or inconclusive.

One experiment is described as follows: qHTS assay for identifying genotoxic compounds that show differential cytotoxicity against isogenic chicken DT40 cell lines with known DNA damage response pathways - Rev3 mutant cell line (AID 743014). Note: nearly all actives have a fitted effect of over 55% in size. Note: potency is the fitted concentration of half-maximal effect. The note with it: chicken DT40 Rev3-/- viability, CellTiter-Glo, 40 h; series mostly up to 68.4 µM. In general terms: qHTS replaces the single test concentration by a dilution series.
On to `Nc1ccc(Cl)c(N)c1`, for which the Potency result is “inactive”.

For the compound `CCCCCCCCCCCC(=O)OC`, the Potency entry was “inactive”.

`C=C(C)[C@H]1CC=C(C)C(=O)C1`: the Potency result was “inactive”.

Take `NCCCCCCN`: the Potency entry is “inactive”.

For `CC1(C)OC[C@@H]2O[C@@]3(C(=O)O)OC(C)(C)O[C@H]3[C@@H]2O1`, the Potency result is “inactive”.

Regarding `CCOCC(=O)O`, the Potency result was “inactive”.

For the compound `CSc1ccc(Cl)cc1`, the Potency entry is “inactive”.

Consider `CN(C)c1ccc(O)c2c1C[C@H]1C[C@H]3[C@H](N(C)C)C(=O)C(C(N)=O)=C(O)[C@@]3(O)C(=O)C1=C2O`, for which the Potency was 26.6 µM (active) and 18.8 µM (active) and 13.7 µM (active).

`CC(=O)OCCOC(C)=O`: the Potency result is “inactive”.

A short description of another experiment: qHTS assay to identify small molecule antagonists of the androgen receptor (AR) signaling pathway - cell viability counter screen (AID 743033; note: nearly all actives have a fitted effect of over 45% in size). The note with it: AR-bla HEK293 viability, CellTiter-Glo luminescence, 16 h; series mostly up to 58.5 µM.
Take `CC(C)(C)c1cc(Cc2cc(C(C)(C)C)c(O)c(C(C)(C)C)c2)cc(C(C)(C)C)c1O`: the outcome was inactive.

As for `CCOCCOCCOCCO`, the compound was called inactive.

On to `Clc1ccccn1`, for which the result was inactive.

On to `C=CCc1ccc(OC)c(OC)c1`, for which the call was inactive.

In the case of `O=C1c2ccccc2CCc2ccccc21`, the result was inactive.

On to `C=CC(C)CCCC(C)(C)O` (stereo not drawn), for which the compound was classed as inactive.

As for `CCCCCCCCCCO`, the result was inactive.

For the compound `CN(C)c1ccc(Cc2ccc(N(C)C)cc2)cc1`, the compound was classed as inactive.

Take `COc1ccc(OC)cc1`: the compound was classed as inactive.

`CC1(C)CC(N)CC(C)(CN)C1` (stereo not drawn): the call was inactive.

As for `CCCCCCCC=O`, the result was inactive.

In the case of `CC(=O)OC1CC(C)OC(C)O1` (stereo not drawn), the outcome was inactive.

As to `COCCOC(=O)c1ccccc1C(=O)OCCOC`, the outcome was inactive.

On to `CCCCCCCCCCN`, for which the call was inactive.

With `CCCOC(=O)c1ccccc1`, the outcome was inactive.

Consider `NC(=S)NNC(N)=S`, for which the result was inactive.

Take `CC1(C)NC(=O)NC1=O`: the result was inactive.

For `CC(=O)c1ccc(O)cc1`, the compound was called inactive.

For `CC(C)(C#N)c1cc(Cn2cncn2)cc(C(C)(C)C#N)c1`, the compound was classed as inactive.
